Measured values published in PubChem BioAssay (NCATS).
Results filed as inconclusive are left out. Where a call stands in place of a potency, no number is given. The source made the active and inactive calls. Unless noted, the call rests on the fitted dose curve.

tested on: not listed separately; assay: qHTS for Inhibitors of the Functional Ribonucleoprotein Complex (vRNP) of Lymphocytic Choriomeningitis Arenaviruses (LCMV): Viability assay - alamar blue signal for LCMV Primary Screen (AID 1347085; calls by dose curve; tested in HEK293 reporter line; further: nearly all actives have a fitted effect of over 80% in size); settings: alamar blue viability counter-screen, LCMV vRNP screen cells; series mostly up to 57.5 µM
Potency means the concentration at half of the fitted maximal effect.

SMILES | Potency
Oc1c(Br)cc(Br)c2cccnc12 | inactive
Cc1cc(C)nc(NS(=O)(=O)c2ccc(N)cc2)n1 | inactive
CCc1cccc(CC)c1NC(=O)CN(CC(=O)O)CC(=O)O | inactive
CC(C(=O)O)c1ccc2c(c1)[nH]c1ccc(Cl)cc12 (stereo unspecified) | inactive
Cc1ccc(-c2ccccc2C#N)cc1 | inactive
NCCS(=O)(=O)O | inactive
CC(C)C(=O)Nc1cccc(C(F)(F)F)c1 | inactive
Cc1cc(C)c(NC(=O)CN(CC(=O)O)CC(=O)O)c(C)c1Br | inactive
NCCCNCCSP(=O)(O)O | inactive
N#CC1(c2ccc(F)cc2)CCC(=O)CC1 | inactive
OCc1ccc(Cl)cc1Cl | inactive
CC(C)C(=O)c1c(C(C)C)nn2ccccc12 | inactive
Nc1ccc(S(=O)(=O)NC(=O)c2ccccc2)cc1 | inactive
Nc1nc(-c2ccccc2)c(Br)c(=O)[nH]1 | inactive
C[C@@H]1O[C@@H](O[C@H]2CC[C@@]3(C)[C@H](CC[C@@H]4[C@H]3C[C@@H](O)[C@]3(C)[C@@H](C5=CC(=O)OC5)CC[C@]43O)C2)C[C@H](O)[C@@H]1O[C@H]1C[C@H](O)[C@H](O[C@H]2C[C@H](O)[C@@H](O)[C@@H](C)O2)[C@H](C)O1 (stereo in doubt) | 396 nM (active)
CCOC(N)=O | inactive
C[N+](C)(CCOc1ccccc1)Cc1cccs1 | inactive
CC[N+](CC)(CCNC(=O)C(=O)NCC[N+](CC)(CC)Cc1ccccc1Cl)Cc1ccccc1Cl | inactive
NC(=O)c1ncn([C@@H]2O[C@H](CO)[C@@H](O)[C@H]2O)c1O | inactive

SMILES | Potency
CC1(COc2ccc(CC3SC(=O)NC3=O)cc2)CCCCC1 (stereo unspecified) | inactive
COc1cc2c3cc1Oc1cc(ccc1O)C[C@@H]1c4c(cc(OC)c(O)c4Oc4ccc(cc4)C[C@@H]3N(C)CC2)CC[N+]1(C)C | inactive
CC(C)CN(C[C@@H](O)[C@H](Cc1ccccc1)NC(=O)O[C@H]1CO[C@H]2OCC[C@H]21)S(=O)(=O)c1ccc(N)cc1 | inactive
NC(CS)C(=O)O (stereo unspecified) | inactive
Nc1ncnc2c1ncn2[C@@H]1O[C@H](CO)[C@@H](O)[C@H]1O | inactive
C[C@@H]1CN(c2c(F)c(F)c3c(=O)c(C(=O)O)cn(C4CC4)c3c2F)C[C@H](C)N1 | inactive
CC(C)=CCC/C(C)=C/CO | inactive
COc1ccc(C(=O)CC(=O)c2ccc(C(C)(C)C)cc2)cc1 | inactive
Nc1ccc(O)cc1 | inactive
CC(C(=O)O)c1cccc(Oc2ccccc2)c1 (stereo unspecified) | inactive
COC(=O)c1cc(Cl)c(NC(C)=O)cc1OC | inactive
CCCCCCCCCCCCCCCC(=O)O | inactive
CC(=O)NO | inactive
C[C@@H]1O[C@@H](OC[C@H]2O[C@@H](Oc3c(-c4ccc(O)c(O)c4)oc4cc(O)cc(O)c4c3=O)[C@H](O)[C@@H](O)[C@@H]2O)[C@H](O)[C@H](O)[C@H]1O | inactive
CC(C)(Oc1ccc(C2CC2(Cl)Cl)cc1)C(=O)O (stereo unspecified) | inactive
CCCCCCCCCCCCCCCC(=O)NCCO | inactive
NC1CCN(c2nc3c(cc2F)c(=O)c(C(=O)O)cn3-c2ccc(F)cc2F)C1 (stereo unspecified) | inactive
CN1Cc2cc(C(=O)N3CCC(C4CCNCC4)CC3)ccc2NC(CC(=O)O)C1=O (stereo unspecified) | inactive
CC(O)CCCCn1c(=O)c2c(ncn2C)n(C)c1=O (stereo unspecified) | inactive

target: Nucleoprotein (Lymphocytic choriomeningitis virus (strain Armstrong)) (UniProt P09992); assay: qHTS for Inhibitors of the Functional Ribonucleoprotein Complex (vRNP) of Lymphocytic Choriomeningitis Arenaviruses (LCMV): LCMV Primary Screen - GLuc reporter signal (AID 1347086); settings: LCMV minigenome vRNP cell assay, Gaussia luciferase reporter; series mostly up to 57.5 µM; further: nearly all actives have a fitted effect of over 70% in size
Sequence (P09992 whole entry, looked up): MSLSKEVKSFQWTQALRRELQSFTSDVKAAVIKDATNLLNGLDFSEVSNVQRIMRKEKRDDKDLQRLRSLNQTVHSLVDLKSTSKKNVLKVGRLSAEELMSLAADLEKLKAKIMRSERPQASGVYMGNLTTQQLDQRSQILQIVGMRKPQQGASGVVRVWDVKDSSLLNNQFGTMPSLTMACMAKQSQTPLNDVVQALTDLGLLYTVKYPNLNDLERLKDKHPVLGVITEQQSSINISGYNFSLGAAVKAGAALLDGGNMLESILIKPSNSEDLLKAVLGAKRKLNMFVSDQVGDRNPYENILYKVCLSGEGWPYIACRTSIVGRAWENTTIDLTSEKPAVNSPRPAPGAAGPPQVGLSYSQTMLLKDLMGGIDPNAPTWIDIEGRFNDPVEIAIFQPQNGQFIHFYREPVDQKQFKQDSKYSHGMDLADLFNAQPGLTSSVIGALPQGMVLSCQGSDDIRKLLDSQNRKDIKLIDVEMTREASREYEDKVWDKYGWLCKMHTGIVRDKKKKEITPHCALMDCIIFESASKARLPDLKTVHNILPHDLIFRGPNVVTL

SMILES | Potency
Oc1c(Br)cc(Br)c2cccnc12 | inactive
Cc1cc(C)nc(NS(=O)(=O)c2ccc(N)cc2)n1 | inactive
CCc1cccc(CC)c1NC(=O)CN(CC(=O)O)CC(=O)O | inactive
CC(C(=O)O)c1ccc2c(c1)[nH]c1ccc(Cl)cc12 (stereo unspecified) | inactive
Cc1ccc(-c2ccccc2C#N)cc1 | inactive
NCCS(=O)(=O)O | inactive
CC(C)C(=O)Nc1cccc(C(F)(F)F)c1 | inactive
Cc1cc(C)c(NC(=O)CN(CC(=O)O)CC(=O)O)c(C)c1Br | inactive
NCCCNCCSP(=O)(O)O | inactive
N#CC1(c2ccc(F)cc2)CCC(=O)CC1 | inactive
OCc1ccc(Cl)cc1Cl | inactive
CC(C)C(=O)c1c(C(C)C)nn2ccccc12 | inactive
Nc1ccc(S(=O)(=O)NC(=O)c2ccccc2)cc1 | inactive
Nc1nc(-c2ccccc2)c(Br)c(=O)[nH]1 | inactive
C[C@@H]1O[C@@H](O[C@H]2CC[C@@]3(C)[C@H](CC[C@@H]4[C@H]3C[C@@H](O)[C@]3(C)[C@@H](C5=CC(=O)OC5)CC[C@]43O)C2)C[C@H](O)[C@@H]1O[C@H]1C[C@H](O)[C@H](O[C@H]2C[C@H](O)[C@@H](O)[C@@H](C)O2)[C@H](C)O1 (stereo in doubt) | 444 nM (active)
CCOC(N)=O | inactive
C[N+](C)(CCOc1ccccc1)Cc1cccs1 | inactive
CC[N+](CC)(CCNC(=O)C(=O)NCC[N+](CC)(CC)Cc1ccccc1Cl)Cc1ccccc1Cl | inactive
NC(=O)c1ncn([C@@H]2O[C@H](CO)[C@@H](O)[C@H]2O)c1O | inactive

SMILES | Potency
CC1(COc2ccc(CC3SC(=O)NC3=O)cc2)CCCCC1 (stereo unspecified) | inactive
COc1cc2c3cc1Oc1cc(ccc1O)C[C@@H]1c4c(cc(OC)c(O)c4Oc4ccc(cc4)C[C@@H]3N(C)CC2)CC[N+]1(C)C | inactive
CC(C)CN(C[C@@H](O)[C@H](Cc1ccccc1)NC(=O)O[C@H]1CO[C@H]2OCC[C@H]21)S(=O)(=O)c1ccc(N)cc1 | inactive
NC(CS)C(=O)O (stereo unspecified) | inactive
Nc1ncnc2c1ncn2[C@@H]1O[C@H](CO)[C@@H](O)[C@H]1O | inactive
C[C@@H]1CN(c2c(F)c(F)c3c(=O)c(C(=O)O)cn(C4CC4)c3c2F)C[C@H](C)N1 | inactive
CC(C)=CCC/C(C)=C/CO | inactive
COc1ccc(C(=O)CC(=O)c2ccc(C(C)(C)C)cc2)cc1 | inactive
Nc1ccc(O)cc1 | inactive
CC(C(=O)O)c1cccc(Oc2ccccc2)c1 (stereo unspecified) | inactive
COC(=O)c1cc(Cl)c(NC(C)=O)cc1OC | inactive
CCCCCCCCCCCCCCCC(=O)O | inactive
CC(=O)NO | inactive
C[C@@H]1O[C@@H](OC[C@H]2O[C@@H](Oc3c(-c4ccc(O)c(O)c4)oc4cc(O)cc(O)c4c3=O)[C@H](O)[C@@H](O)[C@@H]2O)[C@H](O)[C@H](O)[C@H]1O | inactive
CC(C)(Oc1ccc(C2CC2(Cl)Cl)cc1)C(=O)O (stereo unspecified) | inactive
CCCCCCCCCCCCCCCC(=O)NCCO | inactive
NC1CCN(c2nc3c(cc2F)c(=O)c(C(=O)O)cn3-c2ccc(F)cc2F)C1 (stereo unspecified) | inactive
CN1Cc2cc(C(=O)N3CCC(C4CCNCC4)CC3)ccc2NC(CC(=O)O)C1=O (stereo unspecified) | inactive
CC(O)CCCCn1c(=O)c2c(ncn2C)n(C)c1=O (stereo unspecified) | inactive
